# Assay results reported in PubChem BioAssay (NCI).
# Compounds without any hit were thinned out: in the full panel of roughly 79,000, 15% have a hit. A number with no mark means an inactive call. Active and inactive are the calls of the source. No stated cut-off is given here; in the data, active means growth inhibition above about 70%; inactive means the rest.
# Legend:
# [1] = NCI Yeast Anticancer Drug Screen. Data for the rad50 strain (AID 155);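 further: 0% = growth of vehicle-only cultures of the same strain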; details: S. cerevisiae rad50 strain growth inhibition, stronger effect = higher value
# How it was run: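 Cells are treated with compound, grown, and their growth is then scored against vehicle-only cultures of the same repair-deficient yeast strain.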
# [2] = NCI Yeast Anticancer Drug Screen. Data for the mec2-1 strain (AID 157); details: S. cerevisiae mec2-1 strain, stronger effect = higher value
# How it was run: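 Each compound was tested on mec2-1 yeast, a strain altered in DNA damage repair or cell cycle control. Growth inhibition is reported relative to vehicle.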
# [3] = NCI Yeast Anticancer Drug Screen. Data for the sgs1 mgt1 strain (AID 161);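 further: 0% = growth of cultures given vehicle only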; details: S. cerevisiae sgs1 mgt1 strain, stronger effect = higher value
# How it was run: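 Read-out: growth inhibition vs vehicle controls. Cells: mutant yeast strain deficient in DNA damage repair.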
# [4] = NCI Yeast Anticancer Drug Screen. Data for the cln2 rad14 strain (AID 165);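 further: 0% = growth equal to vehicle treated cultures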; details: S. cerevisiae cln2 rad14 strain, stronger effect = higher value
# How it was run: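 Test compounds were added to cln2 rad14 yeast cultures; inhibition of growth was then determined by comparison with vehicle treatment.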
# [5] = NCI Yeast Anticancer Drug Screen. Data for the bub3 strain (AID 167); details: S. cerevisiae bub3 mutant strain, stronger effect = higher value
# How it was run: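 Part of a panel of yeast mutants defective in DNA damage repair or cell cycle regulation. Each strain is grown with compound, and inhibition is calculated relative to solvent-treated cultures.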
# [6] = NCI Yeast Anticancer Drug Screen. Data for the mlh1 rad18 strain (AID 175); details: S. cerevisiae mlh1 rad18 strain growth inhibition, stronger effect = higher value
# How it was run: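 Inhibition values reflect reduced growth of mutant yeast versus vehicle-treated controls following compound exposure; the mutations affect DNA damage repair.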
# [7] = at 5.0 µM (retest, dose inferred, filed as 0.5)
# [8] = at 50.0 µM (retest, dose inferred, filed as 5.0)
SMILES,"growth inhibition [1, 7]","growth inhibition [1, 8]",growth inhibition ([1]; at 50.0 µM),"growth inhibition [2, 7]","growth inhibition [2, 8]",growth inhibition ([2]; at 50.0 µM),"growth inhibition [3, 7]","growth inhibition [3, 8]",growth inhibition ([3]; at 50.0 µM),"growth inhibition [4, 7]","growth inhibition [4, 8]",growth inhibition ([4]; at 50.0 µM),"growth inhibition [5, 7]","growth inhibition [5, 8]",growth inhibition ([5]; at 50.0 µM),"growth inhibition [6, 7]","growth inhibition [6, 8]",growth inhibition ([6]; at 50.0 µM)
O=C1C=CC(=O)c2c(O)c(N3CCN(CCO)CC3)c(Cl)c(O)c21,37%,95% (active),84.7% (active),33%,99% (active),89.8% (active),48%,99% (active),90.7% (active),26%,82% (active),86.8% (active),47%,98% (active),88.5% (active),41%,98% (active),88.8% (active)
O=C(/C=C/C(=O)c1ccc(O)cc1)c1ccccc1,-1%,89% (active),12.4%,-1%,85% (active),26.6%,-3%,82% (active),30.8%,3%,90% (active),24.6%,-6%,87% (active),38.6%,-1%,94% (active),24.7%
C#CC(C)(C)Nc1c2ccccc2nc2ccccc12,7%,98% (active),98.2% (active),2%,97% (active),94.6% (active),-1%,98% (active),98.8% (active),0%,94% (active),93.7% (active),-2%,98% (active),97.5% (active),11%,98% (active),98.7% (active)
CC12CCCC1C1CC=C3CC(OC=O)CCC3(C)C1CC2 (stereo not given),1%,4%,13.4%,10%,3%,1.5%,0%,25%,40.9%,-37%,-5%,38.8%,-8%,44%,-13.4%,-1%,-2%,-12.3%
CC[N+]1=C(/C=C\c2cc(C)c3cccnc3c2O)C(C)(C)c2ccccc21,0%,98% (active),53.9%,-2%,98% (active),48.7%,-6%,98% (active),48.1%,-4%,98% (active),77% (active),-5%,98% (active),93.2% (active),0%,97% (active),51.7%
C=C(c1ccccc1)[N+](=O)[O-],94% (active),99% (active),99.2% (active),63%,99% (active),99.4% (active),59%,99% (active),99.6% (active),37%,99% (active),99.1% (active),67%,99% (active),99.3% (active),67%,100% (active),99.2% (active)
N#CSCc1ccc(Cl)c(CSC#N)c1,18%,99% (active),99% (active),4%,99% (active),99.3% (active),8%,99% (active),98.8% (active),10%,98% (active),98.2% (active),16%,100% (active),98.8% (active),10%,99% (active),99% (active)
CN(Cc1cnc2nc(N)nc(N)c2n1)c1ccc(C(=O)NC(CCC(=O)O)C(=O)O)cc1 (stereo not given),2%,5%,37.2%,-16%,79% (active),88% (active),9%,53%,45.8%,0%,-10%,1.4%,1%,-6%,-9.7%,-19%,-9%,25.1%
Cc1nc(N2N=C(c3ccc(Cl)cc3)CCC2=O)sc1[N+](=O)[O-],10%,85% (active),85% (active),13%,65%,86.5% (active),-1%,71% (active),83.7% (active),12%,46%,82% (active),10%,88% (active),84% (active),-12%,92% (active),65.2%
CC(C)c1ccc(S(=O)(=O)c2ccc([N+](=O)[O-])cc2[N+](=O)[O-])cc1,98% (active),91% (active),93.8% (active),100% (active),97% (active),96.5% (active),100% (active),97% (active),96.8% (active),76% (active),94% (active),94.5% (active),95% (active),96% (active),96.2% (active),99% (active),95% (active),96.2% (active)
Cn1cnc([N+](=O)[O-])c1Sc1nc2cccnc2s1,45%,80% (active),79.5% (active),34%,77% (active),77.1% (active),40%,59%,67.8%,29%,44%,52%,38%,68%,71.8% (active),54%,90% (active),75.6% (active)
CC(C)(CN1CCCCC1)C(=O)CC(SCCS(=O)(=O)O)c1ccc(Cl)cc1 (stereo not given),16%,88% (active),19.2%,-4%,91% (active),3.7%,-9%,85% (active),39.1%,-1%,91% (active),55.7%,-13%,97% (active),25.6%,1%,89% (active),11.1%
CN(C)C(=S)/N=c1\ss/c(=N/C(=S)N(C)C)n1-c1ccc([N+](=O)[O-])cc1,6%,32%,97.8% (active),18%,41%,93.3% (active),1%,33%,97.8% (active),-7%,-2%,91.3% (active),5%,4%,98.8% (active),4%,30%,98.2% (active)
O=C(NC(=S)Nc1ncc([N+](=O)[O-])s1)c1ccccc1C(=O)NC(=S)Nc1ncc([N+](=O)[O-])s1,-5%,78% (active),69.5%,9%,67%,29.6%,19%,47%,80.5% (active),-6%,40%,19.4%,-6%,96% (active),75.8% (active),4%,87% (active),79.7% (active)
Cc1ccc(N)c(Cc2c(O)ccc3ccccc23)c1,2%,79% (active),98.2% (active),4%,75% (active),98.7% (active),1%,79% (active),98.8% (active),-7%,64%,98.5% (active),0%,66%,98.7% (active),1%,82% (active),98.6% (active)
Cc1cccc2c1C1OC(=O)C3CCC=C2C31 (stereo not given),-146%,-134%,30.4%,-49%,-55%,53.9%,-56%,-58%,12.8%,-45%,-39%,64.9%,-41%,-52%,28.1%,-107%,-101%,41.8%
O=C1C(c2ccccc2)=S=C2C=CC=CN12,2%,67%,85.2% (active),-1%,41%,41.1%,2%,79% (active),16.8%,-1%,17%,-0.75%,-4%,72% (active),41.5%,19%,95% (active),79.3% (active)
Fc1ccc(CN2COc3c(cc(Cl)c4cccnc34)C2)cc1,9%,97% (active),99.2% (active),1%,97% (active),99.6% (active),2%,99% (active),99.6% (active),-8%,98% (active),99.3% (active),-5%,99% (active),99.5% (active),11%,99% (active),99.5% (active)
CC(=O)O[C@]1(C(C)=O)CC[C@H]2[C@@H]3C[C@H](C)C4=CC(=O)NCC[C@]4(C)[C@H]3CC[C@@]21C,0%,87% (active),93.2% (active),20%,91% (active),94.6% (active),-20%,90% (active),88% (active),6%,81% (active),90.1% (active),14%,92% (active),92% (active),6%,90% (active),94.5% (active)
CC(C)(C)c1ccc(OC(=O)Nc2ccc(Cl)cc2[N+](=O)[O-])c(Br)c1,-31%,32%,33%,2%,9%,64.2%,3%,37%,68.5%,3%,7%,90.8% (active),1%,14%,20.1%,10%,38%,77.5% (active)
C[N+](C)([O-])CCOc1cc2c(c3ccccc13)-c1ccccc1C2=O,1%,63%,83.8% (active),-1%,7%,-4.3%,-4%,19%,-8.2%,-5%,5%,13%,-5%,4%,0.15%,1%,13%,16.9%
O=C(O)c1ccc(/C=C2\COc3ccccc3C2=O)cc1,5%,85% (active),62.6%,14%,92% (active),67%,13%,96% (active),83.1% (active),5%,80% (active),52.8%,24%,94% (active),68.2%,4%,91% (active),84.5% (active)
CCc1ccc(-c2ccccc2)cc1,1%,1%,9.45%,-1%,6%,-2.95%,-1%,-2%,-3.9%,-7%,6%,76.9% (active),9%,10%,9.05%,0%,4%,8.75%
CC(C)/C=N/N(CCOC(=O)Nc1ccccc1)C(=O)Nc1ccccc1,8%,-6%,-3.85%,-6%,-12%,14.3%,-1%,-6%,-12.7%,-5%,-1%,82.2% (active),-7%,-9%,16.1%,-3%,-5%,6.9%
Cc1c(C#N)c(N)nc2c(C(N)=O)nsc12,-2%,-13%,13.2%,-2%,-8%,8.75%,-3%,-9%,10.7%,-2%,-18%,53.6%,9%,16%,-8.4%,-1%,-11%,26.2%
